# Measurements reported in PubChem BioAssay (NCATS).
# Several values for one entry are separate records, joined by “and”; a condition that tells them apart may be missing. Identical values can stand only once. Records with an inconclusive call do not appear. Where a call stands in place of a potency, no number is given. Some structures have more than one record in an assay (separate samples or runs), and their calls can disagree. Activity calls are given as the source filed them. Calls come from the whole dose curve; as a rule, active = well fitted curve in the direction sought with a large enough effect; inconclusive = small, poorly fitted or top-dose-only effect, or another doubt; inactive = no such curve, though single readings can be large; an effect the other way counts as inactive or inconclusive. *1 amine or outer side, *2 acyl side, *3 side chain or, on linkers, in order; H or OH if unused. Where a SMILES comes first, the peptide text is derived from it. Bridges are numbered along the chain shown (N, C = ends). [ ]: non-standard residue; d: D form. The star is where a group is joined. ξ: configuration not given here. X10 = NC1=NCCC(C(N[*:1])C(=O)[*:2])N1; ΔAla(3-NHCONH2) = NC(=O)NC=C(N)C(=O)O; ξβ3hOrn = NCCCC(N)CC(=O)*; Dap = NC[CH](N)C(=O)O
# What was measured:
# [1] = Primary qHTS for inhibitors of nuclear receptor binding SET domain protein 2 (NSD2) in an isogenic RCH-ACV NSD2 p.E1099K mutant (9B) (AID 1645876); note: nearly all actives have a fitted effect of over 70% in size; note: potency is the fitted concentration of half-maximal effect
# [2] = Primary qHTS for inhibitors of nuclear receptor binding SET domain protein 2 (NSD2) in an RCH-ACV wild type WT cells (2C) (AID 1645877); note: nearly all actives have a fitted effect of over 70% in size; note: potency is the fitted concentration of half-maximal effect
# [3] = biological target: Glutathione peroxidase 1 (Homo sapiens) (UniProt P07203); assay: Primary qHTS Assay for Inhibitors of Recombinant Selenoprotein Glutathione Peroxidase 1 (GPX1) (AID 1845191); note: nearly all actives have a fitted effect of over 65% in size; note: potency is the fitted concentration of half-maximal effect
# How it was run: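 GR-coupled readout: NADPH consumption tracked by fluorescence, ex 340/em 450 nm, at t=0 and after 15 min at RT. Final mix 10 nM GPX1, 1 mM GSH, 0.5 mM CHP, 0.5 mM NADPH, 100 nM GR, 0.01% BSA, following 30 min enzyme–compound preincubation.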
# [4] = biological target: Phospholipid hydroperoxide glutathione peroxidase GPX4 (Homo sapiens) (UniProt P36969); assay: Primary qHTS Assay for Inhibitors of Recombinant Selenoprotein Glutathione Peroxidase 4 (GPX4) (AID 1845192); note: nearly all actives have a fitted effect of over 65% in size; for activity change, negative = inhibition: series mostly up to about 50 µM
# How it was run: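 Steps: GPX4 plus compound, 30 min RT; add GR/GSH/NADPH master mix; start with cumene hydroperoxide; read 340/450 nm fluorescence at 0 and 15 min. Finals were 200 nM GPX4, 1 mM GSH, 0.5 mM CHP, 0.5 mM NADPH, 100 nM GR.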
# Sequence of Glutathione peroxidase 1 (Homo sapiens) (P07203 whole entry, looked up): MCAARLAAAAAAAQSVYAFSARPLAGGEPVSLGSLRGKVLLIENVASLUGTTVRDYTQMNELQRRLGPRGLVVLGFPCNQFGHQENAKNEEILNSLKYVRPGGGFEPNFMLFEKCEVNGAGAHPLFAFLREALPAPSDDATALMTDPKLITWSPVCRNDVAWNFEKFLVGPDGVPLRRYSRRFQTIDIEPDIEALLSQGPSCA
# Sequence of Phospholipid hydroperoxide glutathione peroxidase GPX4 (Homo sapiens) (P36969 whole entry, looked up): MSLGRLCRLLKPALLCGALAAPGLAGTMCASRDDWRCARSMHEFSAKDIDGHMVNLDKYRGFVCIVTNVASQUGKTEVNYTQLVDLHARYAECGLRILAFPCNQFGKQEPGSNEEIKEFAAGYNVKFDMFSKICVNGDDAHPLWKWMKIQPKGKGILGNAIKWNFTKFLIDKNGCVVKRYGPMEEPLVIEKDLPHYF
smiles,measurement,setting,value
CC(=O)Oc1ccc(C2(c3ccc(OC(C)=O)cc3)Oc3ccccc3NC2=O)cc1,Potency,[1],8.17 µM (active)
same,Potency,[2],10.3 µM (active)
same,Potency,[3],inactive
same,Potency,[4],inactive
CC(=O)[C@H]1CC[C@H]2[C@@H]3C=CC4=CC(=O)CC[C@@]4(C)[C@@H]3CC[C@]12C,Potency,[1],13.3 µM (active) and inactive
same,Potency,[2],23.7 µM (active) and inactive
same,Potency,[3],inactive
same,Potency,[4],inactive
CC(=O)[C@@]1(O)CC[C@H]2[C@@H]3C[C@H](C)C4=CC(=O)CC[C@]4(C)[C@H]3CC[C@@]21C,Potency,[1],23.7 µM (active)
same,Potency,[2],15 µM (active)
same,Potency,[3],inactive
same,Potency,[4],inactive
CC(=O)O[C@@H]1CC2C3CCc4cc(OC(=O)c5ccccc5)ccc4C3CCC2(C)[C@H]1OC(C)=O (stereo partly drawn),Potency,[1],inactive
same,Potency,[2],inactive
same,Potency,[3],inactive
same,Potency,[4],inactive
CCN(CC)C(=O)C1CN2CCc3cc(OC)c(OC)cc3C2CC1OC(C)=O (stereo not drawn),Potency,[1],inactive
same,Potency,[2],inactive
same,Potency,[3],inactive
CCOC(=O)Oc1ccc(CCNC(=O)[C@H](CCSC)NC(C)=O)cc1OC(=O)OCC,Potency,[1],inactive
same,Potency,[2],inactive
same,Potency,[3],inactive
CCCCN(CCN(CCCC)C(=O)N1CCOCC1)C(=O)N1CCOCC1,Potency,[1],inactive
same,Potency,[2],inactive
same,Potency,[3],inactive
same,Potency,[4],inactive
Cc1cccc(N(C)C(=S)Oc2ccc3c(c2)CCC3)c1,Potency,[1],inactive
same,Potency,[2],inactive
same,Potency,[3],inactive
same,Potency,[4],inactive
Fc1ccc(C(c2ccc(F)cc2)N2CCNCC2)cc1,Potency,[1],inactive
same,Potency,[2],inactive
same,Potency,[3],inactive
C[C@H]1C[C@H]2[C@@H]3CCC4=CC(=O)C=C[C@]4(C)[C@H]3C(=O)C[C@]2(C)[C@@]1(O)C(=O)CO,Potency,[1],inactive
same,Potency,[2],inactive
same,Potency,[3],inactive
CCCCCN(CCCOC)C(=O)C(CCC(=O)O)NC(=O)c1ccc(Cl)c(Cl)c1 (stereo not drawn),Potency,[1],inactive
same,Potency,[2],inactive
same,Potency,[3],inactive
same,Potency,[4],inactive
CN1C(=O)CC(C)(c2ccccc2)C1=O (stereo not drawn),Potency,[1],inactive
same,Potency,[2],inactive
same,Potency,[3],inactive
same,Potency,[4],inactive
Cc1c(F)cc2c(=O)c(C(=O)O)cn3c2c1CCC3C (stereo not drawn),Potency,[1],inactive
same,Potency,[2],inactive
same,Potency,[3],inactive
same,Potency,[4],inactive
COc1cc(C(=O)OC(COCCC(C)C)CN2CCOCC2)cc(OC)c1OC (stereo not drawn),Potency,[1],inactive
same,Potency,[2],inactive
same,Potency,[3],inactive
same,Potency,[4],inactive
CN(CC1(C)CCCO1)S(=O)(=O)c1ccc(Cl)c(S(N)(=O)=O)c1 (stereo not drawn),Potency,[1],inactive
same,Potency,[2],inactive
same,Potency,[3],inactive
Cn1cc(S(C)=O)c(=O)c2ccc(F)cc21 (stereo not drawn),Potency,[1],inactive
same,Potency,[2],inactive
same,Potency,[3],inactive
same,Potency,[4],inactive
O=C(O)Cc1ccccc1Oc1ccc(Cl)cc1Cl,Potency,[1],inactive
same,Potency,[2],inactive
same,Potency,[3],inactive
same,Potency,[4],inactive
CC(C)Cc1ccc(C(C)C(=O)OCc2ccccn2)cc1 (stereo not drawn),Potency,[1],inactive
same,Potency,[2],inactive
same,Potency,[3],inactive
COC(=O)c1cc(Cl)ccc1NS(=O)(=O)C(F)(F)F,Potency,[1],inactive
same,Potency,[2],inactive
same,Potency,[3],inactive
same,Potency,[4],inactive
C[C@@H]1CCC[C@H](C)N1CCCC(O)(c1ccccc1)c1ccccn1 (stereo partly drawn),Potency,[1],inactive
same,Potency,[2],inactive
same,Potency,[3],inactive
CCCCC(O)/C=C(C)/C=C/C=C/C(=O)N1CCCC1=O (stereo not drawn),Potency,[1],inactive
same,Potency,[2],inactive
same,Potency,[3],inactive
same,Potency,[4],inactive
O=C(O)C(=O)Nc1cccc(-c2nn[nH]n2)c1,Potency,[1],inactive
same,Potency,[2],inactive
same,Potency,[3],inactive
CCN(CC)CCOc1ccc(/C(=C(\Cl)c2ccccc2)c2ccccc2)cc1,Potency,[1],15 µM (active) and 8.33 µM (active)
same,Potency,[2],11.9 µM (active) and 5.25 µM (active)
same,Potency,[3],inactive
same,Potency,[4],inactive
CN(C)CCCOC1(Cc2ccccc2)CCCCCC1,Potency,[1],inactive
same,Potency,[2],inactive
same,Potency,[3],inactive
same,Potency,[4],inactive
CC(C)=CCNc1ncnc2c1ncn2[C@@H]1O[C@H](CO)[C@@H](O)[C@H]1O,Potency,[1],1.68 µM (active)
same,Potency,[2],1.06 µM (active)
same,Potency,[3],inactive
Nc1c2ccccc2nc2ccccc12,Potency,[1],3.76 µM (active)
same,Potency,[2],4.22 µM (active)
same,Potency,[3],22.7 µM (active)
O=C(OCC1(COC(=O)c2cccnc2)CCCC(COC(=O)c2cccnc2)(COC(=O)c2cccnc2)C1O)c1cccnc1,Potency,[1],inactive
same,Potency,[2],inactive
same,Potency,[3],inactive
CC(=O)N(CC(=O)N(C)C)c1ccccc1,Potency,[1],inactive
same,Potency,[2],inactive
same,Potency,[3],inactive
same,Potency,[4],inactive
NCCCC(N)CC(=O)NCC1NC(=O)C(CO)NC(=O)C(N)CNC(=O)C(C2CCN=C(N)N2)NC(=O)C(=CNC(N)=O)NC1=O (stereo not drawn) (H-[Dap]S[Dap](ξβ3hOrn)[ΔAla(3-NHCONH2)][X10]; lactam 1-C; configuration not given here),outcome,[1],inactive [at 0.588 µM]
same,outcome,[2],inactive [at 0.588 µM]
same,outcome,[3],inactive [at 0.4 µM]
same,"activity change, negative = inhibition",[4],3.67% [at 0.409 µM] (inactive)
CCCC(=O)OCOC(=O)C1=C(C)NC(C)=C(C(=O)OC)C1c1cccc(Cl)c1Cl (stereo not drawn),Potency,[1],inactive
same,Potency,[2],inactive
same,Potency,[3],inactive
same,Potency,[4],inactive
CCN1CCN(c2cc(-c3ccc(F)cc3)c3c(n2)CCCCCC3)CC1,Potency,[1],inactive
same,Potency,[2],inactive
same,Potency,[3],inactive
same,Potency,[4],inactive
